# Results reported in PMC5540273 (PLoS ONE, 2017).
# Values joined by “and” are separate entries in the source; they are usually repeats but may differ in a detail not shown here. Equal values may be shown once. Read-outs that look alike come from different tables or passages of the source.
# Key:
# [1] = tested on: T1, PYK2; conditions: concentration: 1 μM, replicates: in singlicate, n = 1
# T1 construct: gene PTK2B
# [2] = tested on: QSK; conditions: concentration: 1 μM, replicates: in singlicate, n = 1
# [3] = tested on: RAF1; conditions: concentration: 1 μM, replicates: in singlicate, n = 1
# [4] = tested on: RET; conditions: concentration: 1 μM, replicates: in singlicate; n = 1
# [5] = tested on: RIOK1; conditions: concentration: 1 μM, replicates: in singlicate, n = 1
# [6] = tested on: RIOK2; conditions: concentration: 1 μM, replicates: in singlicate; n = 1
# [7] = tested on: RIOK3; conditions: concentration: 1 μM, replicates: in singlicate; n = 1
# [8] = tested on: RIPK1; conditions: concentration: 1 μM, replicates: in singlicate, n = 1
# [9] = tested on: RIPK2; conditions: concentration: 1 μM, replicates: in singlicate, n = 1
# [10] = tested on: RIPK4; conditions: concentration: 1 μM, replicates: in singlicate, n = 1
# [11] = tested on: RIPK5; conditions: concentration: 1 μM, replicates: in singlicate; n = 1
# [12] = tested on: ROCK1; conditions: concentration: 1 μM, replicates: in singlicate, n = 1
# [13] = tested on: ROCK2; conditions: concentration: 1 μM, replicates: in singlicate, n = 1
# [14] = tested on: ROS1; conditions: concentration: 1 μM, replicates: in singlicate, n = 1
# [15] = tested on: RPS6KA4(Kin.Dom.1-N-terminal); conditions: concentration: 1 μM, replicates: in singlicate, n = 1
# [16] = tested on: RPS6KA4(Kin.Dom.2-C-terminal); conditions: concentration: 1 μM, replicates: in singlicate; n = 1
# [17] = tested on: RPS6KA5(Kin.Dom.1-N-terminal); conditions: concentration: 1 μM, replicates: in singlicate, n = 1
# [18] = tested on: RPS6KA5(Kin.Dom.2-C-terminal); conditions: concentration: 1 μM, replicates: in singlicate, n = 1
# [19] = tested on: T2, RSK1(Kin.Dom.1-N-terminal); conditions: concentration: 1 μM, replicates: in singlicate, n = 1
# T2 construct: gene RPS6KA1
# [20] = tested on: T3, RSK1(Kin.Dom.2-C-terminal); conditions: concentration: 1 μM, replicates: in singlicate; n = 1
# T3 construct: gene RPS6KA1
# 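Also: KINOMEscan kinase panel screen.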
smiles,measurement,setting,value
COc1ccc(Nc2ncc(C#N)c(Nc3ccccc3C(N)=O)n2)cc1N1CCN(C)CC1.Cl [GSK1558669],%Inh,[1],99.2%
same,%Inh,[2],94.7%
same,%Inh,[3],32%
same,%Inh,[4],99.9%
same,%Inh,[5],100%
same,%Inh,[6],98.7%
same,%Inh,[7],79%
same,%Inh,[8],74%
same,%Inh,[9],76%
same,%Inh,[10],98.9%
same,%Inh,[11],98.7%
same,%Inh,[12],87%
same,%Inh,[13],91.2%
same,%Inh,[14],97%
same,%Inh,[15],100%
same,%Inh,[16],97%
same,%Inh,[17],98%
same,%Inh,[18],44%
same,%Inh,[19],99.7%
same,%Inh,[20],47%
Fc1ccc(-c2ncn(CCCN3CCOCC3)c2-c2cccnc2)cc1 [SB-211743],%Inh,[1],0%
same,%Inh,[2],0%
same,%Inh,[3],9%
same,%Inh,[4],3%
same,%Inh,[5],17%
same,%Inh,[6],53%
same,%Inh,[7],0%
same,%Inh,[8],0%
same,%Inh,[9],0%
same,%Inh,[10],4%
same,%Inh,[11],9%
same,%Inh,[12],0%
same,%Inh,[13],6%
same,%Inh,[14],27%
same,%Inh,[15],31%
same,%Inh,[16],0%
same,%Inh,[17],0%
same,%Inh,[18],5%
same,%Inh,[19],2%
same,%Inh,[20],9%
COc1ccc(COc2cc(-n3cnc4ccccc43)sc2C(N)=O)cc1 [GSK1024304],%Inh,[1],0%
same,%Inh,[2],0%
same,%Inh,[3],4%
same,%Inh,[4],26%
same,%Inh,[5],0%
same,%Inh,[6],80%
same,%Inh,[7],0%
same,%Inh,[8],4%
same,%Inh,[9],0%
same,%Inh,[10],0%
same,%Inh,[11],0%
same,%Inh,[12],9%
same,%Inh,[13],20%
same,%Inh,[14],0%
same,%Inh,[15],0%
same,%Inh,[16],0%
same,%Inh,[17],3%
same,%Inh,[18],13%
same,%Inh,[19],6%
same,%Inh,[20],0%
CC(C)(C)n1cnc2c(N)ncnc21 [SKF-97359],%Inh,[1],0%
same,%Inh,[2],0%
same,%Inh,[3],15%
same,%Inh,[4],19%
same,%Inh,[5],2%
same,%Inh,[6],0%
same,%Inh,[7],0%
same,%Inh,[8],0%
same,%Inh,[9],0%
same,%Inh,[10],67%
same,%Inh,[11],0%
same,%Inh,[12],52%
same,%Inh,[13],33%
same,%Inh,[14],64%
same,%Inh,[15],10%
same,%Inh,[16],0%
same,%Inh,[17],0%
same,%Inh,[18],0%
same,%Inh,[19],0%
same,%Inh,[20],80%
O=c1cc(N2CCOCC2)nc2n(Cc3cccc(F)c3)ccn12 [GSK2297430],%Inh,[1],22%
same,%Inh,[2],0%
same,%Inh,[3],0%
same,%Inh,[4],31%
same,%Inh,[5],35%
same,%Inh,[6],11%
same,%Inh,[7],35%
same,%Inh,[8],0%
same,%Inh,[9],0%
same,%Inh,[10],0%
same,%Inh,[11],0%
same,%Inh,[12],0%
same,%Inh,[13],27%
same,%Inh,[14],24%
same,%Inh,[15],19%
same,%Inh,[16],0%
same,%Inh,[17],26%
same,%Inh,[18],0%
same,%Inh,[19],0%
same,%Inh,[20],0%
O=C(c1ccc(-c2cc(-c3c[nH]nc3-c3ccccn3)ccn2)cc1)N1CCOCC1 [GW812171],%Inh,[1],0%
same,%Inh,[2],0%
same,%Inh,[3],9%
same,%Inh,[4],0%
same,%Inh,[5],8%
same,%Inh,[6],0%
same,%Inh,[7],7%
same,%Inh,[8],0%
same,%Inh,[9],1%
same,%Inh,[10],2%
same,%Inh,[11],22%
same,%Inh,[12],0%
same,%Inh,[13],24%
same,%Inh,[14],0%
same,%Inh,[15],6%
same,%Inh,[16],0%
same,%Inh,[17],0%
same,%Inh,[18],0%
same,%Inh,[19],14%
same,%Inh,[20],0%
CCn1cnc2c(N)ncnc21 [GW345098],%Inh,[1],8%
same,%Inh,[2],13%
same,%Inh,[3],3%
same,%Inh,[4],0%
same,%Inh,[5],30%
same,%Inh,[6],6%
same,%Inh,[7],8%
same,%Inh,[8],11%
same,%Inh,[9],1%
same,%Inh,[10],6%
same,%Inh,[11],38%
same,%Inh,[12],12%
same,%Inh,[13],22%
same,%Inh,[14],0%
same,%Inh,[15],5%
same,%Inh,[16],25%
same,%Inh,[17],0%
same,%Inh,[18],0%
same,%Inh,[19],7%
same,%Inh,[20],11%
O=C(NOCC1CC1)c1ccc(F)c(F)c1Nc1ccc(I)cc1Cl,%Inh,[1],0%
same,%Inh,[2],0%
same,%Inh,[3],0%
same,%Inh,[4],17%
same,%Inh,[5],7%
same,%Inh,[6],0%
same,%Inh,[7],0%
same,%Inh,[8],0%
same,%Inh,[9],0%
same,%Inh,[10],100%
same,%Inh,[11],0%
same,%Inh,[12],0%
same,%Inh,[13],0%
same,%Inh,[14],0%
same,%Inh,[15],0%
same,%Inh,[16],0%
same,%Inh,[17],0%
same,%Inh,[18],0%
same,%Inh,[19],0%
same,%Inh,[20],6%
COc1cc2ncn(-c3cc(OCc4sccc4Cl)c(C(N)=O)s3)c2cc1OC [GSK448459],%Inh,[1],0%
same,%Inh,[2],7%
same,%Inh,[3],12%
same,%Inh,[4],26%
same,%Inh,[5],91.8%
same,%Inh,[6],13%
same,%Inh,[7],61%
same,%Inh,[8],0%
same,%Inh,[9],3%
same,%Inh,[10],15%
same,%Inh,[11],0%
same,%Inh,[12],26%
same,%Inh,[13],23%
same,%Inh,[14],6%
same,%Inh,[15],13%
same,%Inh,[16],0%
same,%Inh,[17],5%
same,%Inh,[18],0%
same,%Inh,[19],12%
same,%Inh,[20],0%
Cc1c2ccc(N(C)c3ccnc(Nc4cccc(S(N)(=O)=O)c4)n3)cc2nn1Cc1ccccc1.Cl.Cl [GW787226],%Inh,[1],9%
same,%Inh,[2],0%
same,%Inh,[3],94.5%
same,%Inh,[4],99.9%
same,%Inh,[5],0%
same,%Inh,[6],15%
same,%Inh,[7],0%
same,%Inh,[8],36%
same,%Inh,[9],95.9%
same,%Inh,[10],0%
same,%Inh,[11],28%
same,%Inh,[12],48%
same,%Inh,[13],0%
same,%Inh,[14],62%
same,%Inh,[15],18%
same,%Inh,[16],0%
same,%Inh,[17],0%
same,%Inh,[18],0%
same,%Inh,[19],0%
same,%Inh,[20],19%
NS(=O)(=O)c1cccc(-c2ccc3ncc(N4CCOCC4)nc3c2)c1 [GSK1535721],%Inh,[1],10%
same,%Inh,[2],0%
same,%Inh,[3],5%
same,%Inh,[4],0%
same,%Inh,[5],22%
same,%Inh,[6],41%
same,%Inh,[7],0%
same,%Inh,[8],19%
same,%Inh,[9],13%
same,%Inh,[10],1%
same,%Inh,[11],8%
same,%Inh,[12],0%
same,%Inh,[13],0%
same,%Inh,[14],2%
same,%Inh,[15],4%
same,%Inh,[16],0%
same,%Inh,[17],8%
same,%Inh,[18],13%
same,%Inh,[19],0%
same,%Inh,[20],6%
O=C(NCCCN1CCOCC1)c1cccc(Nc2nccc(Nc3ccc(Oc4ccccc4)cc3)n2)c1 [GW663929],%Inh,[1],0%
same,%Inh,[2],0%
same,%Inh,[3],0%
same,%Inh,[4],17%
same,%Inh,[5],31%
same,%Inh,[6],23%
same,%Inh,[7],36%
same,%Inh,[8],24%
same,%Inh,[9],100%
same,%Inh,[10],29%
same,%Inh,[11],7%
same,%Inh,[12],0%
same,%Inh,[13],27%
same,%Inh,[14],25%
same,%Inh,[15],0%
same,%Inh,[16],0%
same,%Inh,[17],0%
same,%Inh,[18],32%
same,%Inh,[19],18%
same,%Inh,[20],20%
COC(=O)Nc1nc2cc(Oc3ccc(NC(=O)Nc4cc(F)ccc4F)cc3)ccc2[nH]1.Cl [GW701424],%Inh,[1],0%
same,%Inh,[2],0%
same,%Inh,[3],89%
same,%Inh,[4],95.1%
same,%Inh,[5],0%
same,%Inh,[6],0%
same,%Inh,[7],0%
same,%Inh,[8],0%
same,%Inh,[9],38%
same,%Inh,[10],8%
same,%Inh,[11],0%
same,%Inh,[12],52%
same,%Inh,[13],67%
same,%Inh,[14],0%
same,%Inh,[15],0%
same,%Inh,[16],0%
same,%Inh,[17],24%
same,%Inh,[18],43%
same,%Inh,[19],0%
same,%Inh,[20],0%
CC(C)(CN)c1nc(-c2ccc(Cl)c(O)c2)c(-c2ccncc2)[nH]1.O=C(O)C(F)(F)F [SB-477794],%Inh,[1]; 1 µM,0% and 17%
same,%Inh,[2]; 1 µM,91.5% and 86%
same,%Inh,[3]; 1 µM,98.5% and 95.1%
same,%Inh,[4],99.9%
same,%Inh,[5]; 1 µM,0% and 1%
same,%Inh,[6],0%
same,%Inh,[7],0%
same,%Inh,[8]; 1 µM,2% and 0%
same,%Inh,[9]; 1 µM,92.7% and 90%
same,%Inh,[10]; 1 µM,36% and 5%
same,%Inh,[11],0%
same,%Inh,[12]; 1 µM,28% and 43%
same,%Inh,[13]; 1 µM,49% and 40%
same,%Inh,[14]; 1 µM,15% and 53%
same,%Inh,[15]; 1 µM,0% and 23%
same,%Inh,[16],0%
same,%Inh,[17]; 1 µM,5% and 0%
same,%Inh,[18]; 1 µM,7% and 36%
same,%Inh,[19]; 1 µM,16% and 15%
same,%Inh,[20],35%
COc1cc2c(cc1OC[C@@H](O)CO)ncc1c3ccc(C#N)cc3[nH]c21,%Inh,[1],0%
same,%Inh,[2],8%
same,%Inh,[3],21%
same,%Inh,[4],52%
same,%Inh,[5],65%
same,%Inh,[6],0%
same,%Inh,[7],76%
same,%Inh,[8],0%
same,%Inh,[9],0%
same,%Inh,[10],0%
same,%Inh,[11],7%
same,%Inh,[12],91.1%
same,%Inh,[13],96.9%
same,%Inh,[14],0%
same,%Inh,[15],0%
same,%Inh,[16],9%
same,%Inh,[17],0%
same,%Inh,[18],26%
same,%Inh,[19],33%
same,%Inh,[20],17%
